Test results published in PubChem BioAssay (EPA / NIEHS).
Calls of active or inactive are those of the source. How the source made its calls: active means hit-call score of the fitted dose curve at least 0.9, where 1 is the maximum; inactive means score below 0.9.

What was measured:
[1] = read-out: Monokine induced gamma interferon (MIG), CXCL9 (gene 4283); test: BSK_BE3C_MIG: BioMAP Diversity Plus: BE3C Assay for Monokine induced gamma interferon (MIG) Biomarker Activity (AID 2283035); settings: primary human bronchial epithelial cells; actives raise or lower the signal
In short: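 hu bronchial epithelial 1° cells, 24 h cpd; MIG by ELISA; bidirectional fit, DMSO = baseline.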

[2] = read-out: Transforming growth factor beta 1 (TGFb1), TGFB1 (gene 7040); test: BSK_BE3C_TGFb1: BioMAP Diversity Plus: BE3C Assay for Transforming growth factor beta 1 (TGFb1) Biomarker Activity (AID 2283036); settings: primary human bronchial epithelial cells; actives raise or lower the signal
In short: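 TGF-b1 measured via ELISA, 24 h after chemical dosing of human bronchial epithelial cells (BE3C). Overt cytotoxicity assessed in parallel by SRB (0.1%, TCA-fixed, 560 nm); analysis bidirectional relative to DMSO.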

[3] = read-out: Plasminogen activator inhibitor-1 (PAI1), SERPINE1 (gene 5054); test: BSK_BE3C_PAI1: BioMAP Diversity Plus: BE3C Assay for Plasminogen activator inhibitor-1 (PAI1) Biomarker Activity (AID 2283037); settings: primary human bronchial epithelial cells; actives raise or lower the signal
In short: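 In this multiplexed primary-cell system, bronchial epithelial cells receive test chemical and are sampled at 24 h. PAI-1 is read by ELISA, with DMSO serving as negative control for bidirectional fitting.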

[4] = read-out: Urokinase-type plasminogen activator receptor (uPAR), PLAUR (gene 5329); test: BSK_BE3C_uPAR: BioMAP Diversity Plus: BE3C Assay for Urokinase-type plasminogen activator receptor (uPAR) Biomarker Activity (AID 2283039); settings: primary human bronchial epithelial cells; actives raise or lower the signal;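 further: uPAR protein level measured by ELISA on the cells; cells exposed to compound for one day before measurement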
In short: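 Chemically treated human bronchial epithelial cells (lung primary) are assayed for uPAR by ELISA after 24 h, with data fitted in both directions using DMSO as negative control.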

[5] = read-out: Interleukin-6 (IL6), IL6 (gene 3569); test: BSK_CASM3C_IL6: BioMAP Diversity Plus: CASM3C Assay for Interleukin-6 (IL6) Biomarker Activity for (AID 2283040); settings: primary human coronary artery smooth muscle cells; actives raise or lower the signal
[6] = read-out: Tissue plasminogen activator (tPA), PLAT (gene 5327); test: BSK_BE3C_tPA: BioMAP Diversity Plus: BE3C Assay for Tissue plasminogen activator (tPA) Biomarker Activity (AID 2283041); settings: primary human bronchial epithelial cells; actives raise or lower the signal
In short: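 Using human lung primary bronchial epithelial cells, tPA was measured by ELISA 24 h after dosing; data fitted relative to DMSO.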

[7] = read-out: Interleukin-8 (IL8), CXCL8 (gene 3576); test: BSK_CASM3C_IL8: BioMAP Diversity Plus: CASM3C Assay for Interleukin-8 (IL8) Biomarker Activity (AID 2283042); settings: primary human coronary artery smooth muscle cells; actives raise or lower the signal;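 further: IL-8 protein level quantified by ELISA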
[8] = read-out: Human Leukocyte Antigen - DR isotype (HLADR), HLA-DRA (gene 3122); test: BSK_CASM3C_HLADR: BioMAP Diversity Plus: CASM3C Assay for Human Leukocyte Antigen - DR isotype (HLADR) Biomarker Activity (AID 2283043); settings: primary human coronary artery smooth muscle cells; actives raise or lower the signal;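 further: cell-surface HLA-DR protein level quantified by ELISA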
[9] = read-out: Macrophage colony-stimulating factor (MCSF), CSF1 (gene 1435); test: BSK_CASM3C_MCSF: BioMAP Diversity Plus: CASM3C Assay for Macrophage colony-stimulating factor (MCSF) Biomarker Activity (AID 2283044); settings: primary human coronary artery smooth muscle cells; actives raise or lower the signal;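 further: M-CSF protein amount quantified by ELISA after 24 h exposure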
[10] = read-out: Low-density lipoprotein receptor (LDLR), LDLR (gene 3949); test: BSK_CASM3C_LDLR: BioMAP Diversity Plus: CASM3C Assay for Low-density lipoprotein receptor (LDLR) Biomarker Activity (AID 2283045); settings: primary human coronary artery smooth muscle cells; actives raise or lower the signal;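 further: LDLR protein level on the cell surface quantified by ELISA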
[11] = read-out: Monocyte Chemoattractant Protein-1 (MCP1), CCL2 (gene 6347); test: BSK_CASM3C_MCP1: BioMAP Diversity Plus: CASM3C Assay for Monocyte Chemoattractant Protein-1 (MCP1) Biomarker Activity (AID 2283046); settings: primary human coronary artery smooth muscle cells; actives raise or lower the signal;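 further: MCP-1 level quantified by ELISA 24 h after dosing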
[12] = BSK_CASM3C_Proliferation: Cell Proliferation Assessment in the BioMAP Diversity Plus: CASM3C Assay (AID 2283047); settings: primary human coronary artery smooth muscle cells;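 further: sulforhodamine B total protein stain as relative cell number at 560 nm; sub-confluent cells exposed 48 h before staining; fitted both ways against DMSO so gain or loss of cell number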
[13] = read-out: Monokine induced gamma interferon (MIG), CXCL9 (gene 4283); test: BSK_CASM3C_MIG: BioMAP Diversity Plus: CASM3C Assay for Monokine induced gamma interferon (MIG) Biomarker Activity (AID 2283048); settings: primary human coronary artery smooth muscle cells; actives raise or lower the signal;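 further: MIG protein level measured by ELISA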
[14] = read-out: serum amyloid A (SAA), SAA1 (gene 6288); test: BSK_CASM3C_SAA: BioMAP Diversity Plus: CASM3C Assay for serum amyloid A (SAA) Biomarker Activity (AID 2283049); settings: primary human coronary artery smooth muscle cells; actives raise or lower the signal;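 further: SAA protein level quantified by ELISA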
[15] = BSK_CASM3C_SRB: Viability Assessment in the BioMAP Diversity Plus: CASM3C Assay (AID 2283050); settings: primary human coronary artery smooth muscle cells;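 further: total protein by SRB staining as cytotoxicity measure in parallel cultures; cells exposed to compound for 24 h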
[16] = read-out: Thrombomodulin, THBD (gene 7056); test: BSK_CASM3C_Thrombomodulin: BioMAP Diversity Plus: CASM3C Assay for Thrombomodulin Biomarker Activity (AID 2283051); settings: primary human coronary artery smooth muscle cells; actives raise or lower the signal;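 further: thrombomodulin protein level measured by ELISA 24 h after dosing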
[17] = read-out: Tissue Factor, F3 (gene 2152); test: BSK_CASM3C_TissueFactor: BioMAP Diversity Plus: CASM3C Assay for Tissue Factor Biomarker Activity (AID 2283052); settings: primary human coronary artery smooth muscle cells; actives raise or lower the signal;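 further: cell surface tissue factor protein level read by ELISA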
[18] = read-out: Interferon-gamma inducible Protein 10 (IP10), CXCL10 (gene 3627); test: BSK_hDFCGF_IP10: BioMAP Diversity Plus: hDFCGF Assay for Interferon-gamma inducible Protein 10 (IP10) Biomarker Activity (AID 2283053); settings: primary human foreskin fibroblasts; actives raise or lower the signal
In short: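 Chemical-treated human skin fibroblasts (primary) were sampled at 24 h for IP-10 by ELISA. Both increases and decreases relative to DMSO were scored.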

[19] = read-out: Urokinase-type plasminogen activator receptor (uPAR), PLAUR (gene 5329); test: BSK_CASM3C_uPAR: BioMAP Diversity Plus: CASM3C Assay for Urokinase-type plasminogen activator receptor (uPAR) Biomarker Activity (AID 2283054); settings: primary human coronary artery smooth muscle cells; actives raise or lower the signal;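 further: cell-surface uPAR protein level quantified by ELISA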
[20] = read-out: urokinase plasminogen activator (uPA), PLAU (gene 5328); test: BSK_BE3C_uPA: BioMAP Diversity Plus: BE3C Assay for urokinase plasminogen activator (uPA) Biomarker Activity (AID 2283038); settings: primary human bronchial epithelial cells; actives raise or lower the signal
In short: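 Bronchial epithelial cells (human, primary); chemical 24 h; uPA by ELISA; bidirectional fit vs DMSO. SRB (0.1%, after 10% TCA fixation, 560 nm) in parallel cultures for cytotoxicity.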

Measured: AC50

CN(C)c1ccc(N=NS(=O)(=O)O)cc1
not listed: [20]
inactive: all other assays above

CN(C)c1ccc(Cc2ccc(N(C)C)cc2)cc1
active: [16] 20 µM | [19] 2.98 µM
not listed: [4] | [9]
inactive: all other assays above

CCOc1cccc(-n2cc(C(=O)N3CCN(c4cc(C(=O)O)c5ccccc5c4)CC3)nc2-c2ccc(C)cc2)c1
active: [1] 32.6 µM | [2] 27.4 µM | [3] 19.2 µM | [20] 16.8 µM | [5] 30.3 µM | [6] 9.89 µM | [8] 27 µM | [9] 19.2 µM | [11] 34.5 µM | [12] 30.4 µM | [13] 19.2 µM | [18] 10.4 µM | [19] 31.1 µM
inactive: [7] | [10] | [14] | [15] | [16] | [17]

CC(C)(O)c1coc(S(=O)(=O)NC(=O)Nc2c3c(cc4c2CCC4)CCC3)c1
not listed: [4]
inactive: all other assays above

O=C(O)c1cccc(N(Cc2cccnc2)c2ccc(OC(F)F)c(OC(F)F)c2)c1
active: [3] 31.3 µM | [8] 8.72 µM | [9] 11.7 µM | [12] 6.98 µM
not listed: [4]
inactive: all other assays above

Cc1ccc(O)cc1
active: [19] 4.24 µM
not listed: [20]
inactive: all other assays above

Oc1ccc2c(c1)-c1ccccc1C2
active: [12] 6.61 µM
not listed: [4]
inactive: all other assays above

Cc1[nH]cnc1C[C@H]1CCc2c(C)c3ccccc3n2C1=O
active: [10] 18.5 µM | [12] 26.4 µM | [19] 22 µM
not listed: [4]
inactive: all other assays above

O=C1CCC(N2C(=O)c3ccccc3C2=O)C(=O)N1 (stereo unspecified)
not listed: [4]
inactive: all other assays above

CNS(=O)(=O)c1cc(C(=O)N2CCC(CCN3C4CCC3CC(n3c(C)nc5ccccc53)C4)(c3cccc(F)c3)CC2)c(Cl)cc1F (stereo unspecified)
active: [5] 5.62 µM | [8] 28.5 µM | [10] 5.4 µM | [12] 13.5 µM
not listed: [4]
inactive: all other assays above

O=C(O)CCN(C1(C(=O)NO)CCCC1)S(=O)(=O)c1ccc(Oc2ccc(F)cc2)cc1
not listed: [20]
inactive: all other assays above

CC(C)=CCCC(C)=CC=O
not listed: [4]
inactive: all other assays above

CCCCCCCCCCCCCCCO
active: [10] 31.9 µM | [12] 20 µM
not listed: [4]
inactive: all other assays above
